Test results taken from PubChem BioAssay AID651951 (The Scripps Research Institute Molecular Screening Center, 2012).
In all, about 2,400 compounds went through this assay and about 1,100 (46%) were called active.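 How the source made its calls: active means inhibition above the run cutoff, the mean inhibition of all test compounds plus 3 SD (cut at about 49% in these data); inactive means the rest.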 The set was probably picked from earlier hits. Not all results are given here.

These compounds were tested against Trace amine-associated receptor 1 (Homo sapiens) (UniProt Q96RJ0) (assay: loss of beta-PEA response after agonist pre-exposure – cell-based, fluorescence, tachyphylaxis, counter-screen for TAAR1 agonist project, confirmation (AID 651951;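 further: beta-PEA stimulus applied at its EC80; loss of beta-PEA calcium signal after compound pretreatment read as receptor desensitization; 0% = DMSO with beta-PEA at EC80 and 100% = DMSO alone without agonist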)). Conditions: CHO RD-HGA16 hTAAR1, Fluo-8 calcium, at 3 µM, active compounds read high.
Sequence of Trace amine-associated receptor 1 (Homo sapiens) (Q96RJ0 whole entry, looked up): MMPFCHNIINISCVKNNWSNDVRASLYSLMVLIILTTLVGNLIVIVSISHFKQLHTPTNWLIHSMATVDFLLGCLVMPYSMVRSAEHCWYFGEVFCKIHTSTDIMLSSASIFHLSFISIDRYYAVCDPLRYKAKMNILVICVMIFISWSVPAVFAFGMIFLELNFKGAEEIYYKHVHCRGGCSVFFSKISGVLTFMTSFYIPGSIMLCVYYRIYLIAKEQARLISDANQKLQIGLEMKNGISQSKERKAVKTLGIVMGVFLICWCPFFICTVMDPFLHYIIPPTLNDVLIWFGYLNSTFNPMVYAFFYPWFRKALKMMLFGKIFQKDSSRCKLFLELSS

SMILES | inhibition
Cc1ccc(S(=O)(=O)N(CC(=O)N2CCc3ccccc3C2)c2cccc(Cl)c2)cc1 | 29.8% (inactive)
Cc1c(CNCCc2ccccc2)c(C(=O)O)c(C)n1-c1ccccc1 | 53.7% (active)
c1ccc2c(c1)OCC(CNc1ncnc3nc[nH]c13)O2 (centres undefined) | 106% (active)
CCCCc1c(-c2ccc(Br)cc2)ncn1CCc1ccccc1OC | 49.3% (active)
CCc1c(-c2ccccc2OC)ncn1CCc1ccccc1OC | 39.8% (inactive)
COc1ccc2c(c1)OC(O)(C(F)(F)C(F)F)CC2=O (centres undefined) | 11.2% (inactive)
CCCOc1ccc(-c2c(C(=O)N/N=C/c3ccco3)nnn2-c2nonc2N)cc1 | 13.2% (inactive)
O=C(COC(=O)Cc1ccccc1F)NCCc1ccccc1 | 86% (active)
COc1ccc(C(=O)NC(=S)NNC(=O)c2c(-c3ccccc3)noc2C)cc1 | 29.8% (inactive)
CN(C)CCCN(C(=O)c1ccc(S(=O)(=O)N2CCCCCC2)cc1)c1nc2ccc(Br)cc2s1 | 41.1% (inactive)
CSc1nc(N)c(C#N)c(-c2ccccc2Cl)c1C#N | 24.1% (inactive)
CC(=O)Nc1ccccc1Sc1ccc2c3c(cccc13)C(=O)N(c1ccc(C)cc1)C2=O | 5.11% (inactive)
Fc1ccc(NC(=S)N2CCc3[nH]c4ccccc4c3C2)cc1 | 28.1% (inactive)
C[C@H](NC(=O)c1ccccc1)C(=O)OCC(=O)c1c[nH]c2ccccc12 | 79.2% (active)
Cc1ccn2c(=O)c(C(=O)NCCC3=CCCCC3)c(O)nc2c1 | 65.7% (active)
Oc1ccc2ccc3cccc[n+]3c2c1 | 19.6% (inactive)
O=C(CSc1nc(-c2ccco2)cc(C(F)(F)F)n1)NCc1cccs1 | -5.52% (inactive)
C#CCOc1ccc(/C=C2/C(=O)NN(c3ccccc3)C2=O)cc1OC | 39% (inactive)
CCCCC(=O)NNC(=S)NC(=O)C(c1ccccc1)c1ccccc1 | 107% (active)
Cc1onc(-c2ccccc2)c1C(=O)NNC(=S)NC(=O)c1ccc(F)cc1 | 65.3% (active)
CCCCc1c(-c2ccc(Cl)cc2)ncn1CCc1ccccc1OC | 83.4% (active)
c1ccc2c(c1)C(=NC1CCCCC1)NC2=NC1CCCCC1 | 42.2% (inactive)
CN(C(=O)CN(CCO)CC(=O)N(C)C(C)(C)Cc1ccccc1)C(C)(C)Cc1ccccc1 | 94.8% (active)
CC(Oc1ccc(Cl)cc1)C(=O)OCC(=O)Nc1ncc(Cl)cc1Cl (centres undefined) | 7.27% (inactive)
O=C(Nc1ccc(Cl)cc1)N1CCc2[nH]c3ccccc3c2C1 | 12.4% (inactive)
O=C(Nc1ccncc1)Nc1ccc(F)cc1 | 76.4% (active)
Cc1ccc(NC(=O)CCN2CCc3ccccc3C2)cc1 | 78% (active)

SMILES | inhibition
O=C(O)C1C2C=CC(O2)C1C(=O)NCCc1cccc(Cl)c1 (centres undefined) | 92.1% (active)
Nc1cccc2c1C(=O)N(Cc1nnc(-c3ccccc3Br)o1)C2=O | 26.5% (inactive)
Nc1cc(OC(=O)c2ccccc2Br)nn1S(=O)(=O)c1ccccc1 | 11.7% (inactive)
Cn1c(=O)c(=O)n(C)c2cc(S(=O)(=O)NCCc3ccccc3)ccc21 | 73.1% (active)
O=C(c1noc2c1CCCC2)N1CCc2ccccc2C1 | 5.47% (inactive)
Cc1cc(C)c2cc(C#N)c(N3CCNCC3)nc2c1 | 79.8% (active)
O=C1CCCN2N=C(SCC(=O)Nc3ccc(Br)cc3)SC2=N1 | 36.4% (inactive)
O=Cc1c(NCCc2cccc(F)c2)c2ccccc2[nH]c1=O | 36.8% (inactive)
O=C1C=C(c2ccc(Cl)cc2)C(=O)N1Nc1ccccc1 | 72.8% (active)
NC[C@H](Cc1ccccc1)NCCc1cc(C(F)(F)F)cc(C(F)(F)F)c1 | 12.9% (inactive)
O=[N+]([O-])c1cc(S(=O)(=O)NCCc2ccccn2)ccc1Cl | 39% (inactive)
Nc1c(NCCc2ccccc2)c2ccccc2oc1=O | 53.6% (active)
CCC(C(=O)Nc1ccc(C(C)C)cc1)c1ccccc1 (centres undefined) | 103% (active)
O=C(Nc1ccccc1)Nc1nnc(COc2ccccc2F)s1 | 72.4% (active)
O=C(Cc1ccc(Cl)cc1)NC(=S)Nc1ccccc1O | 106% (active)
CCCc1ccc(OCC(=O)NNC(=S)NC(=O)c2ccco2)cc1 | 71.9% (active)
CC(C)(C)CC(=O)Nc1nc(C(N)Cc2ccc(C(F)(F)F)cc2)cs1 (centres undefined) | 58.9% (active)
COc1cc(OC)c(-n2cc(-c3ccc(Cl)cc3)[nH]c2=O)cc1Cl | 79.8% (active)
Cc1ccccc1-c1nc(CS(=O)(=O)CC(=O)N2CCc3ccccc3C2)c(C)o1 | 25.5% (inactive)
O=c1cnnc(Nc2ccccc2)[nH]1 | 60.1% (active)
CCOC(=O)Cc1csc(NC(=O)Nc2ccccc2)n1 | 28.9% (inactive)
Nc1nonc1-n1nnc(C(=O)N/N=C/c2ccc(Cl)cc2)c1-c1ccc2c(c1)OCO2 | 37.8% (inactive)
CCC(c1nnnn1Cc1ccco1)N(CCc1ccccc1)Cc1cc2ccc(OC)cc2[nH]c1=O (centres undefined) | 13.2% (inactive)
NC(Cc1ccccc1)c1csc(Nc2cc(Oc3ccccc3)ncn2)n1 (centres undefined) | 65.7% (active)
COc1ccc(C(=O)NC(=S)NNC(=O)CCc2ccccc2)cc1 | 68.4% (active)
COc1ccc2cc(-c3[nH]ncc3CNCCn3nc(C)cc3C)ccc2c1 | 13% (inactive)
S=C(NCCCc1cnc[nH]1)NCCCN(Cc1ccc(Cl)c(Cl)c1)c1ccc(Br)cn1 | 59.7% (active)
